From article PMC8384837, “Expanding the binding specificity for RNA recognition by a PUF domain”
Residue numbers refer to the chain shown, from its start.

How the values were obtained:
Test in all cases: yeast three-hybrid, YBZ-1, SC-Leu-His + 0.5 mM 3-AT, 4 days
Settings in all cases: tags: N-Gal4 AD-HA kept; label: inside an RPR1-promoter hybrid RNA with tandem MS2 sites; ssRNA
PUM1 PUF domain R3-LSG = PUM1 PUF domain R3-LSG (Homo sapiens, UniProt Q14671 828-1176, C935L;R936S;Q939G)
In short: (§1)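 The interaction score is the logarithmic change in variant frequency from input to selection. It uses log2, with a pseudocount of 1 for absent variants, and frequencies came from PCR-amplified, Illumina-sequenced repeat regions. The libraries were Pumilio-1 PUF domains randomized at the three base-contacting residues per repeat, co-expressed with matching RNA elements in strain YBZ-1 (LexA–MS2 coat fusion, HIS3 reporter). Plating lasted four days on SC-Leu (input) or SC-Leu-His + 0.5 mM 3-AT (selection).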

PUM1 PUF domain R3-LST = PUM1 PUF domain R3-LST (Homo sapiens, UniProt Q14671 828-1176, C935L;R936S;Q939T)
In short: as §1

PUM1 PUF domain R1-CWR = PUM1 PUF domain R1-CWR (Homo sapiens, UniProt Q14671 828-1176, S863C;R864W;Q867R)
In short: as §1

PUM1 PUF domain R3-RRR = PUM1 PUF domain R3-RRR (Homo sapiens, UniProt Q14671 828-1176, C935R;Q939R)
In short: as §1

PUM1 PUF domain R3-SPT = PUM1 PUF domain R3-SPT (Homo sapiens, UniProt Q14671 828-1176, C935S;R936P;Q939T)
In short: as §1

PUM1 PUF domain R6-CFY = biological target: T1, PUM1 PUF domain R6-CFY (Homo sapiens, UniProt Q14671 828-1176, N1043C;Y1044F;Q1047Y)
T1 sequence: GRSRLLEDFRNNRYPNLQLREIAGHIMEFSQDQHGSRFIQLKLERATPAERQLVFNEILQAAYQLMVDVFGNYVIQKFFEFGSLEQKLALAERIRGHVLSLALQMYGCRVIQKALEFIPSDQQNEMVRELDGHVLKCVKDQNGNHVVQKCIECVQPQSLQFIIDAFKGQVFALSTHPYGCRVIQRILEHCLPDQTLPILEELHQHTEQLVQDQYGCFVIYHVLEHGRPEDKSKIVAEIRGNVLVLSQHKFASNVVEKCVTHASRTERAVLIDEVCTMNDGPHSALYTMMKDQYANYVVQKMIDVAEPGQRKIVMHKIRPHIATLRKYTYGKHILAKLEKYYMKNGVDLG
In short: as §1

PUM1 PUF domain R6-AYQ = biological target: T2, PUM1 PUF domain R6-AYQ (Homo sapiens, UniProt Q14671 828-1176, N1043A)
T2 sequence: T1 sequence with C216A, F217Y, Y220Q
In short: as §1

PUM1 PUF domain R6-VWV = biological target: T3, PUM1 PUF domain R6-VWV (Homo sapiens, UniProt Q14671 828-1176, N1043V;Y1044W;Q1047V)
T3 sequence: T1 sequence with C216V, F217W, Y220V
In short: as §1

PUM1 PUF domain R4-GPS = PUM1 PUF domain R4-GPS (Homo sapiens, UniProt Q14671 828-1176, N971G;H972P;Q975S)
In short: as §1

PUM1 PUF domain R4-GPR = PUM1 PUF domain R4-GPR (Homo sapiens, UniProt Q14671 828-1176, N971G;H972P;Q975R)
In short: as §1

PUM1 PUF domain R4-PHG = PUM1 PUF domain R4-PHG (Homo sapiens, UniProt Q14671 828-1176, N971P;Q975G)
In short: as §1

PUM1 PUF domain R4-DFG = PUM1 PUF domain R4-DFG (Homo sapiens, UniProt Q14671 828-1176, N971D;H972F;Q975G)
In short: as §1

PUM1 PUF domain R8-HYP = PUM1 PUF domain R8-HYP (Homo sapiens, UniProt Q14671 828-1176, N1122H;Q1126P)
In short: as §1

PUM1 PUF domain R4-THP = PUM1 PUF domain R4-THP (Homo sapiens, UniProt Q14671 828-1176, N971T;Q975P)
In short: as §1

PUM1 PUF domain R4-NQQ = PUM1 PUF domain R4-NQQ (Homo sapiens, UniProt Q14671 828-1176, H972Q)
In short: as §1

PUM1 PUF domain R7-RTL = PUM1 PUF domain R7-RTL (Homo sapiens, UniProt Q14671 828-1176, S1079R;N1080T;E1083L)
In short: as §1

PUM1 PUF domain R7-RRA = PUM1 PUF domain R7-RRA (Homo sapiens, UniProt Q14671 828-1176, S1079R;N1080R;E1083A)
In short: as §1

PUM1 PUF domain R7-VSR = PUM1 PUF domain R7-VSR (Homo sapiens, UniProt Q14671 828-1176, S1079V;N1080S;E1083R)
In short: as §1

PUM1 PUF domain R5-DFA = PUM1 PUF domain R5-DFA (Homo sapiens, UniProt Q14671 828-1176, C1007D;R1008F;Q1011A)
In short: as §1

PUM1 PUF domain R8-PWQ = PUM1 PUF domain R8-PWQ (Homo sapiens, UniProt Q14671 828-1176, N1122P;Y1123W)
In short: as §1

Sequence of PUM1 PUF domain R4-PHG (Q14671 828-1176 N971P/Q975G): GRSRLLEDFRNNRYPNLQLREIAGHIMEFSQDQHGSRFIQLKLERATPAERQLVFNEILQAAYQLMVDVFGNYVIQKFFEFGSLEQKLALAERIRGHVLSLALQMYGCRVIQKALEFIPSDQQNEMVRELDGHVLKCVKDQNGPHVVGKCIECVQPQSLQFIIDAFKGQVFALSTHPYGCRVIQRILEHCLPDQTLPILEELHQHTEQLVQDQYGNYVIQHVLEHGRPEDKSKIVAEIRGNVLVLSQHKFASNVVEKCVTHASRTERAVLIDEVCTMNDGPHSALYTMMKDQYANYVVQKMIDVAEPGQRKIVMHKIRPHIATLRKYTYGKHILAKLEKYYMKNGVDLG
Sequence of PUM1 PUF domain R4-GPS (Q14671 828-1176 N971G/H972P/Q975S): as the sequence (Q14671 828-1176 N971P/Q975G) above, with P144G, H145P, G148S counted along it
Sequence of PUM1 PUF domain R3-LST (Q14671 828-1176 C935L/R936S/Q939T): as the sequence (Q14671 828-1176 N971P/Q975G) above, with C108L, R109S, Q112T, P144N, G148Q counted along it
Sequence of PUM1 PUF domain R8-HYP (Q14671 828-1176 N1122H/Q1126P): as the sequence (Q14671 828-1176 N971P/Q975G) above, with P144N, G148Q, N295H, Q299P counted along it
Sequence of PUM1 PUF domain R3-LSG (Q14671 828-1176 C935L/R936S/Q939G): as the sequence (Q14671 828-1176 N971P/Q975G) above, with C108L, R109S, Q112G, P144N, G148Q counted along it
Sequence of PUM1 PUF domain R3-RRR (Q14671 828-1176 C935R/Q939R): as the sequence (Q14671 828-1176 N971P/Q975G) above, with C108R, Q112R, P144N, G148Q counted along it

Q: Which binding signal (PUM1 PUF domain R3-LSG) does the source give for “GGCUAGAACUAGUGGAUCCCCCGGCGCCCGGCGGCUCGAGCCCGGGUAAGUGUAAGUAGUCUGCAUGCCGCCGGGCGCCAUGCCUGCAGGUCGACUCUAGAAAACAUG” here?
A: 2.82 log2 enrichment (interaction score)

Q: What about the binding signal (PUM1 PUF domain R3-LST) of the same sequence?
A: 3.44 log2 enrichment (interaction score)

Q: With “GGCUAGAACUAGUGGAUCCCCCGGCGCCCGGCGGCUCGAGCCCGGGUAAGUGUAAAUGGUCUGCAUGCCGCCGGGCGCCAUGCCUGCAGGUCGACUCUAGAAAACAUG” as the sequence, how does the binding signal (PUM1 PUF domain R1-CWR) read?
A: 1.23 log2 enrichment (interaction score)

Q: Which binding signal (PUM1 PUF domain R3-RRR) does the source give for “GGCUAGAACUAGUGGAUCCCCCGGCGCCCGGCGGCUCGAGCCCGGGUAAGUGUAAUUAGUCUGCAUGCCGCCGGGCGCCAUGCCUGCAGGUCGACUCUAGAAAACAUG” here?
A: 3.73 log2 enrichment (interaction score)

Q: And the binding signal (PUM1 PUF domain R3-LSG)?
A: 1.48 log2 enrichment (interaction score)

Q: What about the binding signal (PUM1 PUF domain R3-SPT) of the same sequence?
A: 1.18 log2 enrichment (interaction score)

Q: And the binding signal (PUM1 PUF domain R3-LST)?
A: 2.71 log2 enrichment (interaction score)

Q: With “GGCUAGAACUAGUGGAUCCCCCGGCGCCCGGCGGCUCGAGCCCGGGUAAGUGAAAAUAGUCUGCAUGCCGCCGGGCGCCAUGCCUGCAGGUCGACUCUAGAAAACAUG” as the sequence, how does the binding signal (PUM1 PUF domain R6-CFY) read?
A: 1.54 log2 enrichment (interaction score)

Q: What about the binding signal (PUM1 PUF domain R6-AYQ) of the same sequence?
A: 4.26 log2 enrichment (interaction score)

Q: And the binding signal (PUM1 PUF domain R6-VWV)?
A: 4.54 log2 enrichment (interaction score)

Q: Which results are given for “GGCUAGAACUAGUGGAUCCCCCGGCGCCCGGCGGCUCGAGCCCGGGUAAGUGUACAUAGUCUGCAUGCCGCCGGGCGCCAUGCCUGCAGGUCGACUCUAGAAAACAUG”?
A: binding signal (PUM1 PUF domain R4-GPS): 1.84 log2 enrichment (interaction score); binding signal (PUM1 PUF domain R4-GPR): 2.58 log2 enrichment (interaction score); binding signal (PUM1 PUF domain R4-PHG): 4.15 log2 enrichment (interaction score); binding signal (PUM1 PUF domain R4-DFG): 2.96 log2 enrichment (interaction score)

Q: For “GGCUAGAACUAGUGGAUCCCCCGGCGCCCGGCGGCUCGAGCCCGGGUAAGUGUAAAUCGUCUGCAUGCCGCCGGGCGCCAUGCCUGCAGGUCGACUCUAGAAAACAUG”, which binding signal (PUM1 PUF domain R1-CWR) is on record?
A: 6.18 log2 enrichment (interaction score)

Q: “GGCUAGAACUAGUGGAUCCCCCGGCGCCCGGCGGCUCGAGCCCGGGUAAGGGUAAAUAGUCUGCAUGCCGCCGGGCGCCAUGCCUGCAGGUCGACUCUAGAAAACAUG” was tested. Which binding signal (PUM1 PUF domain R8-HYP) did it give?
A: 2.77 log2 enrichment (interaction score)

Q: How did the binding signal (PUM1 PUF domain R4-THP) turn out when “GGCUAGAACUAGUGGAUCCCCCGGCGCCCGGCGGCUCGAGCCCGGGUAAGUGUAUAUAGUCUGCAUGCCGCCGGGCGCCAUGCCUGCAGGUCGACUCUAGAAAACAUG” was run?
A: 2.79 log2 enrichment (interaction score)

Q: What about the binding signal (PUM1 PUF domain R4-GPS) of the same sequence?
A: 2.94 log2 enrichment (interaction score)

Q: What about the binding signal (PUM1 PUF domain R4-GPR) of the same sequence?
A: 0.87 log2 enrichment (interaction score)

Q: What about the binding signal (PUM1 PUF domain R4-PHG) of the same sequence?
A: 4.99 log2 enrichment (interaction score)

Q: And the binding signal (PUM1 PUF domain R4-NQQ)?
A: 2.71 log2 enrichment (interaction score)

Q: Which results are given for “GGCUAGAACUAGUGGAUCCCCCGGCGCCCGGCGGCUCGAGCCCGGGUAAGUUUAAAUAGUCUGCAUGCCGCCGGGCGCCAUGCCUGCAGGUCGACUCUAGAAAACAUG”?
A: binding signal (PUM1 PUF domain R7-RTL): 3.26 log2 enrichment (interaction score); binding signal (PUM1 PUF domain R7-RRA): 3.23 log2 enrichment (interaction score); binding signal (PUM1 PUF domain R7-VSR): 3.33 log2 enrichment (interaction score)

Q: For “GGCUAGAACUAGUGGAUCCCCCGGCGCCCGGCGGCUCGAGCCCGGGUAAGUGUAAAUAGUCUGCAUGCCGCCGGGCGCCAUGCCUGCAGGUCGACUCUAGAAAACAUG”, which binding signal (PUM1 PUF domain R6-CFY) is on record?
A: 2.39 log2 enrichment (interaction score)

Q: And the binding signal (PUM1 PUF domain R4-GPS)?
A: 4.4 log2 enrichment (interaction score)

Q: What about the binding signal (PUM1 PUF domain R5-DFA) of the same sequence?
A: 4.36 log2 enrichment (interaction score)

Q: And the binding signal (PUM1 PUF domain R8-PWQ)?
A: 3.79 log2 enrichment (interaction score)

Q: And the binding signal (PUM1 PUF domain R4-PHG)?
A: 4.7 log2 enrichment (interaction score)

Q: What about the binding signal (PUM1 PUF domain R6-VWV) of the same sequence?
A: 1.13 log2 enrichment (interaction score)

Q: What about the binding signal (PUM1 PUF domain R4-DFG) of the same sequence?
A: 5.83 log2 enrichment (interaction score)

Q: What about the binding signal (PUM1 PUF domain R3-SPT) of the same sequence?
A: 2.13 log2 enrichment (interaction score)

Q: With “GGCUAGAACUAGUGGAUCCCCCGGCGCCCGGCGGCUCGAGCCCGGGUAAGCGUAAAUAGUCUGCAUGCCGCCGGGCGCCAUGCCUGCAGGUCGACUCUAGAAAACAUG” as the sequence, how does the binding signal (PUM1 PUF domain R8-HYP) read?
A: 5.46 log2 enrichment (interaction score)

Q: With “GGCUAGAACUAGUGGAUCCCCCGGCGCCCGGCGGCUCGAGCCCGGGUAAGUCUAAAUAGUCUGCAUGCCGCCGGGCGCCAUGCCUGCAGGUCGACUCUAGAAAACAUG” as the sequence, how does the binding signal (PUM1 PUF domain R7-RRA) read?
A: 5.23 log2 enrichment (interaction score)
